In the antibiotic and cytotoxicity screens of Wong et al. (2023) one finds cytotoxicity call data, which are given here for 35 compounds.

Out of some 39,000 compounds screened, about 3,300 (8.5%) were called active. Only a selection was taken, and actives are over-represented in it overall.

This test has as its system HepG2. The test is described as follows: cytotoxicity call (relative viability < 0.9). Particulars: 10 µM.
For the compound `COc1ccc(CN(C)C[C@@H]2Oc3ccc(NC(=O)Cn4cnnn4)cc3CC(=O)N([C@H](C)CO)C[C@@H]2C)cc1`, the cytotoxicity call is “inactive”.
Turning to `C[C@@H]1CCCCO[C@@H](CN(C)C(=O)C2CCCCC2)[C@H](C)CN([C@H](C)CO)C(=O)c2cc(NS(=O)(=O)c3cccs3)ccc2O1`, the cytotoxicity call is “inactive”.
Take `CN(C)C(=O)COC[C@]12COC[C@H]1CN(S(C)(=O)=O)C2`: the cytotoxicity call was “inactive”.
With `CO[C@@H]1CN(C)C(=O)c2cc(NC(C)=O)ccc2OC[C@@H](C)N(S(=O)(=O)c2cn(C)cn2)C[C@H]1C`, the cytotoxicity call was “inactive”.
Under `C[N+](C)(C)CCCCNC(=O)[C@H]1C[C@H]2C(=O)N3CCC[C@H]3C(=O)N2[C@H]1c1cccc(OCCO)c1` stands “active”; under `C[C@@H]1CCCCO[C@H](CN(C)Cc2ccc3c(c2)OCO3)[C@H](C)CN([C@H](C)CO)C(=O)c2cc(NC(=O)Nc3ccc(F)cc3)ccc2O1`, “inactive”; under `Cc1ccc(S(=O)(=O)NC2=NCN(CCN3CCOCC3)CN2)cc1`, “inactive”.
As for `CC1=C(/C=C/C(C)=C/C=C/C(C)=C/C=C/C=C(C)/C=C/C=C(C)/C=C/C2=C(C)C(=O)[C@@H](O)CC2(C)C)C(C)(C)C[C@H](O)C1=O`, the cytotoxicity call was “inactive”.
Regarding `CC(C)N1CC=C[C@@]23O[C@@H]4C=CCOC(=O)[C@@H]4[C@H]2C(=O)N(CCCCCO)[C@@H]3C1=O`, the cytotoxicity call is “inactive”.
As for `O.OCC1OC(OC2C(CO)OC(O)C(O)C2O)C(O)C(O)C1O` (configuration not stated), the cytotoxicity call was “active”.
In the case of `C=C1CCC2C(C)(CO)C(O)CCC2(C)C1CC=C1C(=O)OCC1O` (configuration not stated) it was “active”; in that of `C[C@H](CO)N1C[C@H](C)[C@H](CN(C)CC2CCCCC2)Oc2c(NC(=O)Nc3ccc(C(F)(F)F)cc3)cccc2C1=O`, “inactive”.
`OC[C@H]1O[C@@H](O)[C@@H](O)[C@@H](O)[C@@H]1O`: the cytotoxicity call was “inactive”.
As to `CCC(CCC(C)C1CCC2C3CCC4CC(O)CCC4(C)C3CCC12C)C(C)C` (configuration not stated), the cytotoxicity call is “inactive”.
As to `CCCN(C)C[C@@H]1OCCCC[C@@H](C)Oc2ccc(NS(C)(=O)=O)cc2C(=O)N([C@H](C)CO)C[C@H]1C`, the cytotoxicity call is “inactive”.
In the case of `C[C@H](CO)N1C[C@H](C)[C@H](CN(C)C(=O)Nc2ccccc2)Oc2ccc(NC(=O)C3CC3)cc2CC1=O` it was “inactive”; in that of `CCOC(=O)c1c(C)c(Cl)c(O)c(Cl)c1O`, “inactive”; in that of `CCOC(=O)C[n+]1ccccc1C`, “inactive”.
Under `C[C@@H]1CCCCO[C@H](CN(C)S(=O)(=O)c2ccccc2)[C@H](C)CN([C@H](C)CO)C(=O)c2cc(NS(=O)(=O)c3cn(C)cn3)ccc2O1` stands “inactive”; under `C[C@H](CO)N1C[C@H](C)[C@H](CN(C)Cc2ccc(C(=O)Nc3ccccc3N)cc2)Oc2ccc(NC(=O)NC3CCCCC3)cc2CC1=O`, “inactive”; under `COc1ccc(NC(=O)Nc2ccc3c(c2)[C@@H]2C[C@@H](CC(=O)NCc4ccccn4)O[C@H](CO)[C@@H]2O3)cc1`, “inactive”.
Turning to `C[C@@H]1CN([C@@H](C)CO)C(=O)c2cc(NC(=O)CCCN(C)C)ccc2O[C@@H](C)CCCCO[C@@H]1CN(C)C`, the cytotoxicity call is “inactive”.
For `O=C(NO)c1cccc(C(=O)N/N=C/c2cc(I)cc(I)c2O)c1`, the cytotoxicity call was “inactive”.
Under `Cn1c(=O)[nH]c2ccccc21` stands “inactive”.
Consider `CC[C@H](C)[C@H]1O[C@]2(CC[C@@H]1C)C[C@@H]1C[C@@H](C/C=C(\C)[C@@H](O[C@H]3C[C@H](OC)[C@@H](O[C@H]4C[C@H](OC)[C@@H](O)[C@H](C)O4)[C@H](C)O3)[C@@H](C)/C=C/C=C3\CO[C@@H]4[C@H](O)C(C)=C[C@@H](C(=O)O1)[C@]34O)O2`, for which the cytotoxicity call was “active”.
Under `O=C(CCCCC(=O)N/N=C/[C@H](O)[C@@H](O)[C@H](O)[C@H](O)CO[C@H]1O[C@H](CO)[C@H](O)[C@H](O)[C@H]1O)NO` stands “inactive”.
`C[C@@H]1CCCCO[C@H](CN(C)Cc2ccccc2)[C@H](C)CN([C@H](C)CO)C(=O)c2cc(NC(=O)Cc3ccccc3)ccc2O1`: the cytotoxicity call was “inactive”.
Under `O=C(C[C@H]1CC[C@H]2[C@@H](COC[C@H](O)CN2Cc2ccccc2F)O1)N[C@H]1CCN(Cc2ccccc2)C1` stands “inactive”; under `CCCNC(=O)C[C@H]1CC[C@@H]2[C@H](COc3ccc(NS(=O)(=O)c4ccccc4C)cc3C(=O)N2C)O1`, “inactive”.
In the case of `N[C@@H]1CC(=O)N(c2ccc(F)cc2)C1` it was “inactive”; in that of `O=C1c2cccc(O)c2C(=O)c2c(O)cccc21`, “active”; in that of `CC(C)CC#Cc1cnc2c(c1)C(=O)N([C@H](C)CO)C[C@@H](C)[C@H](CN(C)S(=O)(=O)c1cccs1)O2`, “inactive”.
In the case of `C[C@@H]1CN([C@@H](C)CO)C(=O)c2cc(C#Cc3cccc(F)c3)cnc2O[C@H]1CN(C)Cc1ccccn1` it was “inactive”.
As to `C[C@@H]1O[C@@H](O[C@H]2[C@H](OC(=O)[C@]34CCC(C)(C)C[C@H]3C3=CC[C@H]5[C@@]6(C)CC[C@H](O[C@@H]7O[C@H](CO)[C@@H](O)[C@H](O)[C@H]7O)C(C)(C)[C@@H]6CC[C@@]5(C)[C@]3(C)C[C@H]4O)OC[C@H](O)[C@@H]2O)[C@H](O)[C@H](O[C@@H]2OC[C@H](O)[C@H](O)[C@H]2O)[C@H]1O[C@@H]1OC[C@@H](O)[C@H](O[C@@H]2OC[C@H](O)[C@H](O)[C@H]2O)[C@H]1O`, the cytotoxicity call was “active”.
For `C[C@H]1CN([C@@H](C)CO)C(=O)Cc2cc(NC(=O)CCCCCC(=O)Nc3ccccc3N)ccc2O[C@H]1CN(C)Cc1ccc(Cl)c(Cl)c1`, the cytotoxicity call was “inactive”.
